From PubChem BioAssay
The list is not random: actives were taken first. Their share in the collection is about 1.4%.
HTR5A inv ag: inverse agonist of human HTR5A in OPRM1-OPRD1 counter-screen; P47898; HTR5A cell line, luminescence, inverse agonism; inhibition, % at 9.3 µM; 340,000 tested, 0.083% active; in the data active = inhibition mostly above about 23%, no sharp cut-off; inactive = mostly below about 18%;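 note: 0% = cells with DMSO and 100% = no-cell wells with DMSO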
beta cell repl: induces beta-cell replication in MIN6 cells; MIN6 cells proliferation, ATPlite luminescence, 48 h; cells starved in 0.2% serum; 100% = growth in 10% serum; 330,000 tested, 0.29% active; proliferation, % at 10 µM;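 active = compounds whose signal lies at least 3.5 SD above the mean of all wells on their plate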;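 note: 0% = DMSO-treated cells in low-serum medium and 100% = 10% serum control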
pCIP destab: p/CIP protein destabilization; Q05BA5; F442A p/CIP-EGFP cells, EGFP fluorescence, 16 h; decrease of EGFP signal, % at 10 µM; 290,000 tested, 0.01% active;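 active = EGFP signal decrease of at least 30% at 10 µM or well 3 SD below plate mean, unless failing retest; inactive = the rest, including hits failing retest or dose response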
MOR-DOR inv ag: inverse agonist of human OPRM1-OPRD1 heterodimerization; P35372+P41143; cell-based MOR-DOR heterodimer luminescence, inverse agonism; inhibition, % at 9.3 µM; 340,000 tested, 0.21% active; AID 504357; in the data active = inhibition above about 22%, passing the limit was not always enough;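 note: 0% = cells with DMSO and 100% = wells without cells with DMSO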
Target sequence (P35372 whole entry, looked up): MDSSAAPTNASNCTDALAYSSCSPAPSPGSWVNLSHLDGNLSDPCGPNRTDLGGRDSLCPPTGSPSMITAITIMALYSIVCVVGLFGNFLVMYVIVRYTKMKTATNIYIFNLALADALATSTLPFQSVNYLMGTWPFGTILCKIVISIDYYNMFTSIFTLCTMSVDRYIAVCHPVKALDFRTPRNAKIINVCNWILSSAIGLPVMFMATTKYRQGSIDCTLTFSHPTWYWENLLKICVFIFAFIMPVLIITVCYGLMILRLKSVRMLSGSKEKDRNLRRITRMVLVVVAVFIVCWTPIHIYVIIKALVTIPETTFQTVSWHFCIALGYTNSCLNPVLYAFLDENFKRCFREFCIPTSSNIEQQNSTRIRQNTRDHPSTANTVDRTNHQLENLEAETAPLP
Target sequence (P41143 whole entry, looked up): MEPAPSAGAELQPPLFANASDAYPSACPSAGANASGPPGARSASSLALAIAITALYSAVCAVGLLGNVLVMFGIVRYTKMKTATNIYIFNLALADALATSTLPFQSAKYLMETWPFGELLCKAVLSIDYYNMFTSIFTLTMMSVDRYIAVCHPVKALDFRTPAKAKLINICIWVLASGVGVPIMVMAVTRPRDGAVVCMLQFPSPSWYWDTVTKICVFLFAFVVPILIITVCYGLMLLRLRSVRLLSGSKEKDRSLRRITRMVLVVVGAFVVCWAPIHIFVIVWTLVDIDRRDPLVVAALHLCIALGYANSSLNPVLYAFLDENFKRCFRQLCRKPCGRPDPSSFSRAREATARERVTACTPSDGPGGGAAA
HTR5A ag ctr: activates human HTR5A in OPRM1-OPRD1 agonist counter-screen. activation, % at 9.3 µM. HTR5A agonist assay, luminescence, cell-based. P47898. AID 504692. 340,000 tested, 0.61% active; in the data active = activation mostly above about 9.5%, no sharp cut-off; inactive = mostly below about 7.6%;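 note: 0% = cells with vehicle only and 100% = reference agonist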
MOR-DOR ag-1: agonists of human mu-delta opioid receptor heterodimerization | 340,000 tested, 0.3% active | cells, OPRM1-OPRD1 heterodimerization, luminescence | activation, % at 9.3 µM | AID 504326;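 note: 0% = vehicle-treated cells and 100% = reference agonist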
MOR-DOR ag-2: counter-screen for HTR5A agonists: OPRM1-OPRD1 heterodimerization agonism | 800 tested, 13% active | U2OS counter-screen cells, complementation luminescence, 3 h | AID 504913 | activation, % at 9.3 µM | shares compounds with HTR5A ag ctr
HTR5A ag conf: HTR5A (human) agonism, confirmation; shares compounds with HTR5A ag ctr; HTR5A agonist cell assay, luminescence; activation, % at 9.3 µM; 800 tested, 17% active; AID 504915; in the data active = activation above about 17%;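 note: 0% = cells with vehicle only and 100% = full reference agonist response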
* = called active by the depositor; . = no result given. Cut-off read from the data, not from the text of the source, unless noted: active = activation above about 18%; inactive = the rest.

SMILES	HTR5A inv ag	beta cell repl	pCIP destab	MOR-DOR inv ag	HTR5A ag ctr	MOR-DOR ag-1	MOR-DOR ag-2	HTR5A ag conf
Cc1ccc2ccccc2c1CSc1nc(N)nc2c1ncn2CC(C)C	-58	.	.	17	15*	-4	4	2
NC(=O)c1ccc(NC(=O)COC(=O)CCSc2ccccc2)cc1	-42	-1	-12	16	15*	-3	7	7
COc1ccc(NC(=O)CN(C)C(=O)C2(c3ccccc3)CCCC2)cc1	-25	-1	.	8	6	-2	.	.
CC(C)(C)OC(=O)C[C@@H]1C/C=C\C[C@H](CC(=O)NCCO)C(=O)N2CCC[C@@H]2COC1=O	9	1	.	10	-2	-2	.	.
CCN(CC)c1ccc(-c2nn3c(-c4n[nH]c5c4CCC5)nnc3s2)cc1	-18	-4	-22	9	16*	-2	9	9
O=C(N/N=C/c1ccco1)c1cccc(NC(=O)c2cccc(Cl)c2)c1	-63	-2	4	16	24*	-3	26*	13
Nc1nonc1-n1nnc(C(=O)N/N=C/c2ccc(OCc3ccccc3)cc2)c1COc1ccc(F)cc1	13	-5	-3	-5	1	1	.	.
COc1ccc(S(=O)(=O)N(C)C[C@H]2Oc3c(NC(=O)CCC(F)(F)F)cccc3C(=O)N([C@H](C)CO)C[C@@H]2C)cc1	-12	6	.	12	4	-2	.	.
Cc1c([N+](=O)[O-])cc(C(=O)Nc2ccc(Cc3ccncc3)cc2)cc1[N+](=O)[O-]	-15	-1	6	-34	5	5	.	.
O=C(c1ccc(Cn2c(=O)[nH]c3ccccc3c2=O)cc1)N1CCN(c2ccccc2)CC1	-4	1	-6	-32	15*	6	1	8
CC(C)c1c(C(=O)N/N=C/c2ccc(OCc3ccc(F)cc3)cc2)nnn1-c1nonc1N	-8	8	7	-21	15*	4	7	-1
CCCc1[nH]n(-c2ccc([N+](=O)[O-])cc2)c(=O)c1C=NCCc1c[nH]c2ccccc12	-44	0	-4	-7	20*	1	5	5
CCCNC(=O)c1ccccc1NC(=O)COc1cccc2c1OC(C)(C)C2	-67	5	.	9	27*	-2	10	0
CCOC(=O)c1sc(NNC(=O)c2ccc(F)cc2)nc1C	-3	0	-1	-14	16*	3	0	-2
COc1ccccc1NC(=O)COC(=O)C1=NN(c2ccccc2)C(=O)CC1	-17	-1	.	11	5	-2	.	.
O=C(Nc1ccc2c(c1)OCO2)c1cc(-c2ccccc2Cl)on1	-34	-2	3	-46	17*	7	0	4
CCOC(=O)c1c(C)[nH]c(C(=O)COC(=O)[C@H](C)NC(=O)c2ccccc2Cl)c1C	-6	0	2	2	2	0	.	.
Cc1ccc2nc(-c3ccccc3)nn2c1	-6	.	.	15	1	-3	.	.
N/C(Cc1ccc(Cl)c(Cl)c1)=N\OC(=O)c1cccs1	-104	-5	-4	-4	44*	1	2	1
O=C(CSc1ncn[nH]1)Nc1ncc(C(F)(F)F)cc1Cl	-5	-1	-4	3	2	0	.	.
CCCCOC(=O)Nc1ccc(N2CCOCC2)cc1	-12	-4	-4	-2	4	0	.	.
C=CCN1C(=O)C(CC(=O)Nc2ccc(OCCC)cc2)N(CCCN2CCN(Cc3ccccc3)CC2)C1=S (stereo unspecified)	-73	-6	2	-76	17*	16	39*	-2
C/C(=N\Nc1ncc(Cl)cc1Cl)c1ccc(C#N)cc1	-11	-1	0	-13	9	3	.	.
Cc1nc(N)nc(N)c1CCCc1ccc(Cl)c(Cl)c1	-30	-3	.	-8	18*	2	1	0
